Results filed as inconclusive are left out. A number with no mark means an inactive call. Calls of active or inactive are those of the source.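 Rule for the calls: active = cell viability at or below a set limit in both duplicate runs, the limit being the all-compound median minus 4 SD (cut at about 23% in these data, passing the limit was not always enough); inconclusive = no clear call, values can overlap the other calls; inactive = the rest.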
Assay: growth suppression of beta-catenin knockout HCT116, pilot screen, human colon tumor cells (AID 823);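 note: 0% = wells killed by 20 µM Hyamine and 100% = untreated DMSO cell wells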
Details: CellTiter-Glo, 60 h, at 10 µM, active compounds read low

Compound | viability
Cc1ccc(C2/C(=C(/O)c3ccc(Br)cc3)C(=O)C(=O)N2Cc2ccco2)o1 (centres undefined) | 55%
C=CCN(C(=O)CN1CCOCC1)c1nc(C)c(-c2ccccc2)s1 | 91.9%
CCOc1cccc(=O)c2c(C)n(Cc3ccco3)c(C)c12 | 92.1%
CCOc1ccc(N(CC(=O)Nc2ccc(C)cc2)S(=O)(=O)c2c(C)noc2C)cc1 | 79.4%
CCCc1ccc(Oc2cn[nH]c2-c2ccc(O)cc2O)cc1 | 82.4%
CCOC(=O)N1CCN(C(=O)C2CCN(Cc3nc(-c4ccccc4C)oc3C)CC2)CC1 | 85.3%
Cc1cccc(NC(=O)CN2CCN(CC(=O)Nc3cccc(C)c3)CC2)c1 | 90.1%
COc1ccc(-c2nc(CSCC(=O)N3CCC(C(N)=O)CC3)c(C)o2)cc1OC | 106%
O=C1CC(c2ccco2)Sc2nc3ccccc3n21 (centres undefined) | 67.2%
COc1cc(NC(=O)c2onc(C)c2Cl)c(OC)cc1Cl | 91.7%
C/C(=C1/SC(N2CCOCC2)=NC1=O)c1ccc(Br)cc1 | 94.5%
COc1ccc(OC)c(C2=Nn3c(nnc3-c3ccncc3)SC2)c1 | 78.1%
CCOc1ccc2nc(N3CCCC(C(=O)N4CCN(CC)CC4)C3)sc2c1 (centres undefined) | 102%
O=C(Nc1nccs1)C12CC3CC(C1)CC(C(=O)Nc1nccs1)(C3)C2 | 75.3%
O=C(NC1CCCCC1)N1CCCc2ccccc21 | 86.1%
COc1ccc(C(=O)OCCN2C(=O)c3ccccc3C2=O)cc1 | 100%
OC(COc1ccccc1Cl)CN1CCN(CC(O)COc2ccccc2Cl)CC1 (centres undefined) | 73.3%
COCCNC(=O)CN1C(=O)CC(C)(C)S(=O)(=O)c2ccccc21 | 109%
Cc1ccc(S(=O)(=O)NCC(=O)N2CCC(C)CC2)cc1 | 104%
CCOc1ccc(C2CC(c3cccc(OC)c3)n3nc(N)nc3N2)cc1 (centres undefined) | 109%

Compound | viability
Cc1ccc(C2CC(c3cccc(Br)c3)n3nc(N)nc3N2)cc1 (centres undefined) | 68.2%
Cc1cc(Nc2cccc(F)c2)n2nc(C)nc2n1 | 101%
CCSc1nnc(NC(=O)CSc2nc3c(c(=O)n2-c2ccccc2)SCC3)s1 | 100%
O=c1oc2ccccc2n1Cc1ccccc1Cl | 97.1%
Cc1ccc(-c2nc(NC(=O)CSc3nnc(C)s3)ns2)cc1 | 123%
CC1(C)CC2CC(C)(CN2C(=O)c2cc(-c3ccccc3O)on2)C1 (centres undefined) | 75.5%
CC1CC(C)CN(S(=O)(=O)c2ccc(NC(=O)C3COc4ccccc4O3)cc2)C1 (centres undefined) | 53.9%
O=C(Nc1scc(-c2cccs2)c1C(=O)O)c1cccs1 | 103%
Cc1nc2ccccn2c1C(=O)NC1CCCCC1 | 101%
O=c1[nH]c2ccc(Cl)cc2c(-c2ccccc2)c1N1CCOCC1 | 89.4%
CCOC(=O)CN1c2ccccc2NC(=O)CC1C (centres undefined) | 101%
CCCCCn1c(=N)n(CC(O)COc2ccccc2OC)c2ccccc21 (centres undefined) | 15.6% (active)
COc1ccc(N2C(=O)c3ccccc3NC23CCCCC3)cc1 | 94.8%
Cc1cccc(N2CCN(C(=O)C3CCN(S(=O)(=O)c4cccc5cccnc45)CC3)CC2C)c1 (centres undefined) | 69.9%
CC(=O)Nn1cc2c(=O)n(C)c(=O)n(C)c2c1 | 98.3%
CC1=C(C(=O)OCCOc2ccccc2)C(c2ccc(C)o2)C2=C(CC(C)(C)CC2=O)N1 (centres undefined) | 78.2%
N/C(CC(=O)Nc1cccc(C(F)(F)F)c1)=N/O | 96.5%
COc1ccccc1CNC(=O)CCn1c(=O)oc2ccccc21 | 104%
Cc1ccc(C(=O)N(Cc2nc(-c3ccc(C)cc3)no2)C(C)C)cc1 | 100%
